# Reference: PubChem BioAssay (NCATS)
# Records with an inconclusive call do not appear. Entries that show only a call come without a potency. A number with no mark means an inactive call. Activity calls are given as the source filed them. Calls come from the whole dose curve; as a rule, active = well fitted curve in the direction sought with a large enough effect; inconclusive = small, poorly fitted or top-dose-only effect, or another doubt; inactive = no such curve, though single readings can be large; an effect the other way counts as inactive or inconclusive. Where a SMILES comes first, the peptide text is derived from it. The star is where a group is joined. βNA = c1ccc2cc(N*)ccc2c1; Cbz = O=C(OCc1ccccc1)*
# Legend:
# [1] = target: Calcium and integrin-binding protein 1 (Homo sapiens) (UniProt Q99828); experiment: Primary qHTS for Identification of Calcium Integrin Binding Protein 1 (CIB1) Competitor (AID 1508620);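 note: GST tagged CIB1 binding a fluorescein labelled alphaIIb integrin peptide tracer; top concentration of the series differs between compounds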
# In short: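 CIB1-GST (1 uM final) and compound incubated 15 min at room temperature before adding FITC-alphaIIb peptide tracer (100 nM final). Competition for binding read by fluorescence polarization (ex 480, em 540) after another 15 min at room temperature.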
# [2] = Primary qHTS for inhibitors of nuclear receptor binding SET domain protein 2 (NSD2) in an isogenic RCH-ACV NSD2 p.E1099K mutant (9B) (AID 1645876); note: nearly all actives have a fitted effect of over 70% in size; note: potency is the fitted concentration of half-maximal effect
# [3] = Primary qHTS for inhibitors of nuclear receptor binding SET domain protein 2 (NSD2) in an RCH-ACV wild type WT cells (2C) (AID 1645877); note: nearly all actives have a fitted effect of over 70% in size; note: potency is the fitted concentration of half-maximal effect
# Chain of Calcium and integrin-binding protein 1 (Homo sapiens) (Q99828 whole entry, looked up): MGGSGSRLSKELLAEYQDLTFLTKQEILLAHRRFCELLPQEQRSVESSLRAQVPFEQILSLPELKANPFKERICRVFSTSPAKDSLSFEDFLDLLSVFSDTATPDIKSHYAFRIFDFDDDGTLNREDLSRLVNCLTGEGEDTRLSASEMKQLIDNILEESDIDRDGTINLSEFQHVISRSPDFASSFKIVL
smiles,measurement,setting,value
C=C(C(=O)O)[C@@H]1CC[C@@]2(C)CCC[C@@](C)(O)[C@@H]2C1,Potency,[1],inactive
same,Potency,[2],inactive
same,Potency,[3],inactive
C=C1C2(C)CC3C4(C)C=CC(=O)OC(C)(C)C4CCC3(C)C1(C(=O)OC)C(=O)C(C)(O)C2=O (stereo unspecified),Potency,[1],inactive
same,Potency,[2],inactive
same,Potency,[3],inactive
CC1=C2C[C@@]3(C)C(CCC[C@@H]3C)C(O)C2(O)OC1=O (stereo partly specified),Potency,[1],inactive
same,Potency,[2],inactive
same,Potency,[3],23 µM (active)
CC(C)c1ccc2c(c1)[C@H](O)CC1[C@@](C)(C(=O)O)CCC[C@]21C (stereo partly specified),Potency,[1],inactive
same,Potency,[2],inactive
same,Potency,[3],inactive
C=C1CC[C@H]2[C@@](C)(CCC(O)[C@@]2(C)CO)[C@@H]1/C=C/C(=C\C(=O)O)C(=O)O (stereo partly specified),Potency,[1],inactive
same,Potency,[2],inactive
same,Potency,[3],inactive
CC/C=C\[C@H](O)[C@H](O)C1=C(C)C(=O)[C@]2(O1)C(=O)N[C@@](O)(C(=O)c1ccccc1)[C@@H]2O,Potency,[1],inactive
same,Potency,[2],inactive
same,Potency,[3],inactive
CC(=O)O[C@@]1(C)[C@@H]2CC(=C(C)C)C(=O)C[C@@]2(C)CC[C@H]1OC(=O)C1(C)OC1C (stereo partly specified),Potency,[1],inactive
same,Potency,[2],inactive
same,Potency,[3],inactive
CC1OC(O[C@H]2CC[C@@]3(C)C(CC[C@]4(C)C3CC=C3C5CC(C)(C)CC[C@]5(C(=O)OC5OC(CO)C(OC6OCC(OC7OCC(O)C(O)C7O)C(O)C6O)C(O)C5O)CC[C@]34C)C2(C)C)C(O)C(O)C1OC1OC(CO)C(O)C(OC2OC(CO)C(O)C(O)C2O)C1O (stereo partly specified),"activity change, negative = inhibition",[1],-8.26% [at 12.4 µM]
same,"activity change, negative = viability loss",[2],-12.9% [at 9.23 µM]
same,"activity change, negative = cell killing",[3],-19.1% [at 9.23 µM]
Nc1ccc(-n2nc(C(F)(F)F)cc2C(F)(F)F)cc1,Potency,[1],inactive
same,Potency,[2],inactive
same,Potency,[3],inactive
C=CC(C)(CC/C=C(\C)C(=O)OC[C@H]1O[C@@H](OC(C)(C=C)CC/C=C(\C)C(=O)O[C@H]2[C@H](O)[C@@H](O)[C@H](OC(C)(C=C)CC/C=C(\C)C(=O)O)O[C@@H]2CO)[C@H](O)[C@@H](O)[C@@H]1O)O[C@@H]1O[C@H](CO)[C@@H](O)[C@H](O)[C@H]1O (stereo partly specified),Potency,[1],inactive
same,"activity change, negative = viability loss",[2],-1.17% [at 9.23 µM]
same,outcome,[3],inactive [at 9.23 µM]
COC(=O)[C@H](O)[C@H]1C(C)(C)[C@H](OC(C)=O)[C@@]2(O)C(=O)[C@]1(C)C1CC[C@]3(C)C(CC(=O)O[C@H]3c3ccoc3)[C@]13O[C@@H]32 (stereo partly specified),Potency,[1],inactive
same,Potency,[2],inactive
same,Potency,[3],inactive
O=C1C(Cl)=C(N2CCOCC2)C(=O)N1c1ccc(Cl)c(Cl)c1,Potency,[1],inactive
same,Potency,[2],7.96 µM (active)
same,Potency,[3],8.93 µM (active)
CC1(C)C[C@H](O)C[C@@]2(C)[C@H]1[C@H](O)C=C1COC(=O)[C@@]12O,Potency,[1],inactive
same,Potency,[2],inactive
same,Potency,[3],inactive
CC(C)C1(O)NC(=O)C(CC2(O)c3ccccc3N3C(=O)C(C)(C)NC32)n2c1nc1ccccc1c2=O (stereo unspecified),Potency,[1],inactive
same,Potency,[2],inactive
same,Potency,[3],inactive
CC(=O)/C=C/C1(O)C(C)=CC(=O)CC1(C)C (stereo unspecified),Potency,[1],inactive
same,Potency,[2],inactive
same,Potency,[3],inactive
CC(CC12CCCN1C(=O)C1CCCN1C2=O)OC(N)=O (stereo unspecified),Potency,[1],inactive
same,Potency,[2],inactive
same,Potency,[3],inactive
CC1(C)[C@@H]2CC=C(CO[C@@H]3O[C@H](CO[C@@H]4OC[C@H](O)[C@H](O)[C@H]4O)[C@@H](O)[C@H](O)[C@H]3O)[C@H]1C2,Potency,[1],inactive
same,Potency,[2],inactive
same,Potency,[3],inactive
CC(C)C1NC(=O)C2CCCN2C1=O (stereo unspecified),Potency,[1],inactive
same,Potency,[2],inactive
same,Potency,[3],inactive
O=C(/C=C/c1ccc(O)cc1)OC[C@H]1O[C@H](O[C@@]2(CO)O[C@@H](CO)[C@H](O)[C@H]2O)[C@H](O)[C@@H](O)[C@@H]1O,Potency,[1],inactive
same,Potency,[2],inactive
same,Potency,[3],inactive
C=CC1(C)CC2CCC3C(C)(C(=O)O)CCCC3(C)C2=CC1=O (stereo unspecified),Potency,[1],inactive
same,Potency,[2],inactive
same,Potency,[3],inactive
COc1cc(C2OCC3(O)C(c4ccc(O[C@@H]5O[C@H](CO)[C@@H](O)[C@H](O)[C@H]5O)c(OC)c4)OCC23O)ccc1O (stereo partly specified),Potency,[1],inactive
same,Potency,[2],inactive
same,Potency,[3],inactive
COc1cc(C)c(C(=O)O[C@@H]2[C@H](O)[C@@H](CO)O[C@H]2n2ccc(=O)[nH]c2=O)c(OC)c1,Potency,[1],inactive
same,Potency,[2],inactive
same,Potency,[3],inactive
COc1cc(/C=C/CO[C@@H]2O[C@H](CO)[C@@H](O)[C@H](O)[C@H]2O)cc(OC)c1O[C@@H]1O[C@H](CO)[C@@H](O)[C@H](O)[C@H]1O,Potency,[1],inactive
same,Potency,[2],inactive
same,Potency,[3],inactive
COC1OC(O)C2(CCC3(O2)C(C)CC2OC(=O)C4(C)CCCC3(C)C24)C1O (stereo unspecified),Potency,[1],inactive
same,Potency,[2],inactive
same,Potency,[3],inactive
CC[C@H]1OC(=O)[C@H](C)C(=O)[C@H](C)[C@@H](OC2O[C@H](C)C[C@H](N(C)C)[C@H]2O)[C@@H](C)C[C@@H](C)C(=O)/C=C/[C@]1(C)O (stereo partly specified),Potency,[1],inactive
same,Potency,[2],inactive
same,Potency,[3],inactive
COCC1OC(OC(C)(C)C2CCC3(C)C=C(C4CCC5C4(C)CC(O)C4OC(C(C)(C)O)CCC45C)CCC3O2)C(NC(C)=O)C(O)C1O (stereo unspecified),Potency,[1],inactive
same,Potency,[2],inactive
same,Potency,[3],inactive
CC1=C2C3OC(=O)C(C)C3(O)CCC2(C)CCC1 (stereo unspecified),Potency,[1],inactive
same,Potency,[2],inactive
same,Potency,[3],inactive
CC1=CC[C@@]2(C)CC[C@@](O)(C(C)C)[C@@H]2[C@@H](O)C1,Potency,[1],inactive
same,Potency,[2],inactive
same,Potency,[3],inactive
C/C1=C\CC[C@]2(C)O[C@H]2C(=O)c2c(C)coc2C1,Potency,[1],inactive
same,Potency,[2],inactive
same,Potency,[3],inactive
C/C(=C\C1CCC(C)C2CCC3(C)OC123)C(=O)O (stereo unspecified),Potency,[1],inactive
same,Potency,[2],inactive
same,Potency,[3],inactive
C=C1CC23CC1CCC2C12OC(=O)C(C)(C(O)CC1O)C2C3C(=O)O (stereo unspecified),Potency,[1],inactive
same,Potency,[2],inactive
same,Potency,[3],inactive
CC(C)CC(NC(=O)OCc1ccccc1)C(=O)NC(CC(C)C)C(=O)NC(CCC(=O)O)C(=O)Nc1ccc2ccccc2c1 (stereo not drawn) (Cbz-Leu-Leu-Glu-βNA; configuration not given here),Potency,[1],inactive
same,Potency,[2],inactive
same,Potency,[3],inactive
C=C1C2CCC3CC2(CC(O)C2(O)C1CC(OC1OC(CO)C(O)C(O)C1O)C2(C)C)CC3(C)O (stereo unspecified),Potency,[1],inactive
same,Potency,[2],inactive
same,Potency,[3],inactive
O=C(OCc1ccccc1O[C@@H]1O[C@H](CO)[C@@H](O)[C@H](O)[C@H]1O)C1(O)C=CCCC1O (stereo partly specified),Potency,[1],inactive
same,Potency,[2],inactive
same,Potency,[3],inactive
C[C@H]1CCN2C[C@]34C[C@@]5(C(=O)Nc6c5ccc5c6OC=CC(C)(C)O5)C(C)(C)C3C[C@]12C(=O)N4C (stereo partly specified),Potency,[1],inactive
same,Potency,[2],inactive
same,Potency,[3],inactive
COc1cc(/C=C/C(=O)O[C@@H]2C[C@@](O)(C(=O)O)C[C@@H](O)[C@@H]2O)ccc1O,Potency,[1],inactive
same,Potency,[2],inactive
same,Potency,[3],inactive
C=C[C@@]1(C)CCC2=C([C@H]1OC(C)=O)[C@H](OC(C)=O)CC1[C@](C)(C(=O)OC)CC[C@H](OC(C)=O)[C@]21C (stereo partly specified),Potency,[1],inactive
same,Potency,[2],inactive
same,Potency,[3],inactive
C/C=C/C=C/C=C/C(=O)O[C@@H]1[C@@H](OC)C2=C(C(=O)N(C(CCC(=O)O)C(=O)O)C2)[C@@]2(C)CCCC(C)(C)[C@H]12 (stereo partly specified),Potency,[1],inactive
same,Potency,[2],inactive
same,Potency,[3],inactive
C[C@@H]1CC[C@]2(C(=O)O[C@@H]3O[C@H](CO[C@@H]4O[C@H](CO)[C@@H](O)[C@H](O)[C@H]4O)[C@@H](O)[C@H](O)[C@H]3O)CC[C@]3(C)C(=CCC4[C@@]5(C)CC[C@H](O)[C@](C)(C(=O)O)C5CC[C@]43C)[C@@H]2[C@]1(C)O (stereo partly specified),Potency,[1],inactive
same,"activity change, negative = viability loss",[2],-2.63% [at 9.23 µM]
same,"activity change, negative = cell killing",[3],-8.35% [at 9.23 µM]
CCC(C)/C=C(C)/C=C/C1=CC2=C(Cl)C(=O)C(C)(OC(C)=O)C(=O)C2=CN1C(CCC(=O)O)C(=O)O (stereo unspecified),Potency,[1],inactive
same,Potency,[2],inactive
same,Potency,[3],inactive
O=C(O)C1(c2ccc(-c3ccc(Cl)c(Cl)c3)c(F)c2)CC1,Potency,[1],inactive
same,Potency,[2],inactive
same,Potency,[3],inactive
CC1(C)CC[C@]2(C(=O)O[C@@H]3O[C@H](CO)[C@@H](O)[C@H](O)[C@H]3O)CC[C@]3(C)C(=CCC4[C@@]5(C)CC[C@H](O[C@@H]6O[C@H](C(=O)O)[C@@H](O[C@@H]7O[C@H](CO)[C@@H](O)[C@H](O)[C@H]7O)[C@H](O)[C@H]6O)C(C)(C)C5CC[C@]43C)C2C1 (stereo partly specified),Potency,[1],inactive
same,outcome,[2],inactive [at 9.23 µM]
same,"activity change, negative = cell killing",[3],2.22% [at 9.23 µM]
COC(=O)C1=CO[C@@H](O[C@@H]2O[C@H](CO)[C@@H](O)[C@H](O)[C@H]2O)[C@@H]2[C@@H](C)[C@@H](OC(=O)/C=C/c3ccccc3)[C@@H](O)[C@H]12,Potency,[1],inactive
same,Potency,[2],inactive
same,Potency,[3],inactive
O=C(Nc1ccn(Cc2c(F)cccc2C(F)(F)F)n1)c1c(F)cccc1F,Potency,[1],inactive
same,"activity change, negative = viability loss",[2],-7.96% [at 9.23 µM]
same,"activity change, negative = cell killing",[3],-25.3% [at 9.23 µM]
COC(=O)c1ccccc1O[C@@H]1O[C@H](CO[C@@H]2OC[C@@H](O)[C@H](O)[C@H]2O)[C@@H](O)[C@H](O)[C@H]1O,Potency,[1],inactive
same,Potency,[2],inactive
same,Potency,[3],inactive
CC(=O)NC(Cc1ccccc1)C(=O)NC(C(=O)O)C(C)C (stereo not drawn) (Ac-Phe-Val-OH; configuration not given here),Potency,[1],inactive
same,Potency,[2],inactive
same,Potency,[3],inactive
CC1=C2C[C@@]3(C)[C@@H](CCC[C@@H]3C)C[C@@]2(O)OC1=O,Potency,[1],inactive
same,Potency,[2],inactive
same,Potency,[3],inactive
C/C=C/C1OC2=C(C(=O)OC2(C)O)C(O)C1O (stereo unspecified),Potency,[1],inactive
same,Potency,[2],inactive
same,Potency,[3],inactive
CC1=C(C)C(=O)OC(C(C)C2C(O)CC3C4C5OC5C5(O)CC(OC6OC(CO)C(OC7OC(C)C(O)C(O)C7O)C(O)C6O)CC(O)C5(C)C4CCC32C)C1 (stereo unspecified),Potency,[1],inactive
same,Potency,[2],inactive
same,Potency,[3],inactive
CC(C)CC(=O)NCCn1cc(C(=O)O)c(=O)cc1C(O)c1ccccc1 (stereo unspecified),Potency,[1],inactive
same,Potency,[2],inactive
same,Potency,[3],inactive
CC(=O)OC[C@@]12C(=O)C[C@@H](C)[C@]3(C[C@@H](c4ccoc4)OC3=O)[C@H]1CC[C@H](OC(C)=O)[C@]21CO1,Potency,[1],inactive
same,Potency,[2],inactive
same,Potency,[3],inactive
CCC(C)C(C(=O)O)N1Cc2c(OCC=C(C)C)c(C)c(OC)c(C(=O)O)c2C1=O (stereo unspecified),Potency,[1],inactive
same,Potency,[2],inactive
same,Potency,[3],inactive
